# Experimental data published in PubChem BioAssay AID2184 (The Scripps Research Institute Molecular Screening Center, 2009).
# The list shows a part of the results. The source made the active and inactive calls. Cut-off read from the data, not from the text of the source: active = inhibition above about 0.66%; inactive = the rest.
# Target: Beta-lactamase TEM (Escherichia coli) (UniProt P62593)
# Experiment: Serine beta-lactamase TEM-1 inhibition, biochemical epi-absorbance counter-screen for IMP-1/VIM-2 inhibitor program (AID 2184)
# Conditions: TEM-1 beta-lactamase, nitrocefin absorbance inhibition; at 5.6 µM; hits give high values
# Chain of Beta-lactamase TEM (Escherichia coli) (P62593 whole entry, looked up): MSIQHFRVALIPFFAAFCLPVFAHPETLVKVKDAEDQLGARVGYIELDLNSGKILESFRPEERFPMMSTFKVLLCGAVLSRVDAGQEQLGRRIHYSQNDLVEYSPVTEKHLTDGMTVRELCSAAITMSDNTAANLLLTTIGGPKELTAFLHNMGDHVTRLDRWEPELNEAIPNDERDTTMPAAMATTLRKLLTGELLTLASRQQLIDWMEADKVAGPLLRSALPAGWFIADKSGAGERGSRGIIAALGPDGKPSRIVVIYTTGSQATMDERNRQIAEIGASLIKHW
row,Structure (SMILES),inhibition
1,c1ccc(-c2nccc(-c3ccc(-n4cnc5ccccc54)cc3)n2)nc1,-3.39% (inactive)
2,NC(=O)c1ccc(NC(=O)COC(=O)c2c3c(nc4ccccc24)/C(=C\c2ccc4c(c2)OCO4)CCC3)cc1,-4.26% (inactive)
3,Oc1ccc2ccc3cccc[n+]3c2c1,25.5% (active)
4,NS(=O)(=O)c1ccc(NC(=O)COC(=O)c2c3c(nc4ccccc24)/C(=C\c2ccc4c(c2)OCO4)CCC3)cc1,-4.87% (inactive)
5,Cc1nn(C)cc1N1C(=O)c2cccc3c(N)ccc(c23)C1=O,43.9% (active)
6,COc1cc(/C=C2/SC(=S)N(Cc3ccccc3)C2=O)cc(OC)c1O,12.7% (active)
7,CN1C(=O)c2cccc3c(N)ccc(c23)C1=O,49.7% (active)
8,Cc1cc2nc3c(=O)n(Cc4ccccc4)c(=O)[nH]c3nc2cc1N,30.2% (active)
9,C/C(=N\Nc1ccc(S(N)(=O)=O)cc1[N+](=O)[O-])c1cccs1,1.6% (active)
10,CCC(=C/c1sc2ccc3ccccc3c2[n+]1C)/C=C1\Sc2ccc3ccccc3c2N1C,-0.12% (inactive)
11,Nc1c(C(=O)c2cccs2)sc2nsc(SCCN3CCCCC3)c12,23.4% (active)
